# In ChEMBL document CHEMBL1961873, “Compounds: GSK PKIS; Assays: Nanosyn kinase panel” (2012):
# Key:
# [1] = target: T1, 3-phosphoinositide-dependent protein kinase 1 (Homo sapiens) (UniProt O15530); conditions: at 0.1 µM;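 also: values are mean inhibition of PDK1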
# T1 sequence (whole entry): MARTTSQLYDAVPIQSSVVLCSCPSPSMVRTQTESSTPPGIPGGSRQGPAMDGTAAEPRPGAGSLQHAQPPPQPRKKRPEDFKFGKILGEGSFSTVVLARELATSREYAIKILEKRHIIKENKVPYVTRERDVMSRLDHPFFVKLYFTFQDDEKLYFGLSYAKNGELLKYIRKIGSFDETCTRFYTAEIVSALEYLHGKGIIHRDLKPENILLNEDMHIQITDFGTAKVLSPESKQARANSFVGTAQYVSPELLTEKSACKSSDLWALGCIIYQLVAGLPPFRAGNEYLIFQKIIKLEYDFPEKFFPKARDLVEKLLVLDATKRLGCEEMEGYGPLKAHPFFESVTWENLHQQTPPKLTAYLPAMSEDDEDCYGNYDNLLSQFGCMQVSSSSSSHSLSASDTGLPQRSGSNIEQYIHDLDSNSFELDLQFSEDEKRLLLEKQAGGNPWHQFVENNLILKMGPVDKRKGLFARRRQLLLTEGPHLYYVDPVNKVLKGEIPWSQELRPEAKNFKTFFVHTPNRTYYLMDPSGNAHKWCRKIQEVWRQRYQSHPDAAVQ
# [2] = target: cAMP-dependent protein kinase catalytic subunit alpha (Homo sapiens) (UniProt P17612); conditions: at 0.1 µM
# [3] = target: cAMP-dependent protein kinase catalytic subunit alpha (Homo sapiens) (UniProt P17612); conditions: at 1 µM
# [4] = target: Protein kinase C alpha type (Homo sapiens) (UniProt P17252); conditions: at 0.1 µM
# [5] = target: Protein kinase C alpha type (Homo sapiens) (UniProt P17252); conditions: at 1 µM
# [6] = target: Protein kinase C beta type (Homo sapiens) (UniProt P05771); conditions: at 0.1 µM
# Chain of Protein kinase C beta type (Homo sapiens) (P05771 2-671 limits assumed): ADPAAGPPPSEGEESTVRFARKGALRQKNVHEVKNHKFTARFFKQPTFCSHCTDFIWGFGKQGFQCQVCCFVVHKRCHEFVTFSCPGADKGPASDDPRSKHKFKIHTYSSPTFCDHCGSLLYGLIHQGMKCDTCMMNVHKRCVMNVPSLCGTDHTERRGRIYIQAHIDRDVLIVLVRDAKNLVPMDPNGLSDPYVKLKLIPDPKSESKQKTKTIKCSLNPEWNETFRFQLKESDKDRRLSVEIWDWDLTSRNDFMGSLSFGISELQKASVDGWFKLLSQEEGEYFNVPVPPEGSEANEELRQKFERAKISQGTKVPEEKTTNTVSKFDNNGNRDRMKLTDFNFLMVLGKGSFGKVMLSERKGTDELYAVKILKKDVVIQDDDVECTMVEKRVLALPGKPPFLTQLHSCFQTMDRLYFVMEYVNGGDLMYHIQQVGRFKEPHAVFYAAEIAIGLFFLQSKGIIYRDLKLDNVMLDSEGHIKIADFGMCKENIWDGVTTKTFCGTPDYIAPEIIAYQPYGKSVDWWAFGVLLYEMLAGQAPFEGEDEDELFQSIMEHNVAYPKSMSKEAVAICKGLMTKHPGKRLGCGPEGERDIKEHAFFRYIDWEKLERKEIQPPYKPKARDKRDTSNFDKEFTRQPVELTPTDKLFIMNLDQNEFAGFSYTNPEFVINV
# [7] = target: Protein kinase C beta type (Homo sapiens) (UniProt P05771); conditions: at 1 µM
# [8] = target: Protein kinase C eta type (Homo sapiens) (UniProt P24723); conditions: at 0.1 µM
# Chain of Protein kinase C eta type (Homo sapiens) (P24723 whole entry): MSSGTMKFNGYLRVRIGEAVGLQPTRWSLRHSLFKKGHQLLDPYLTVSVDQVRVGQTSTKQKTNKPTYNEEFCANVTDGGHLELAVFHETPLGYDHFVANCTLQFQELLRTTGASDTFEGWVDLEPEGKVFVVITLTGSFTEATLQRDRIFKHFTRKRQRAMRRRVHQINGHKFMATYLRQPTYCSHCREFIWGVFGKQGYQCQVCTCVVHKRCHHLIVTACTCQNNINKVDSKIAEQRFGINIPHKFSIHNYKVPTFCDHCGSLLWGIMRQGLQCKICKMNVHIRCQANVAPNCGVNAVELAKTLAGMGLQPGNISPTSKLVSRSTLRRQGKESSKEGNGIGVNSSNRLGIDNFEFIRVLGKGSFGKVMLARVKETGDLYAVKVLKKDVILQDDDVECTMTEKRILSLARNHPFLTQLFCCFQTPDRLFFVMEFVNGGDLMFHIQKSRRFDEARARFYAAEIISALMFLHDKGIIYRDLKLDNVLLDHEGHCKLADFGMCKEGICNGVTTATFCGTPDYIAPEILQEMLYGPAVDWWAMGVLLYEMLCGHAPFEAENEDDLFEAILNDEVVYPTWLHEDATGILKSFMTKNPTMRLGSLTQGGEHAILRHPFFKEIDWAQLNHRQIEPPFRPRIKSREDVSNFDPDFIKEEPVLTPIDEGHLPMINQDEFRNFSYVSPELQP
# [9] = target: Protein kinase C eta type (Homo sapiens) (UniProt P24723); conditions: at 1 µM
# [10] = target: Protein kinase C gamma type (Homo sapiens) (UniProt P05129); conditions: at 0.1 µM
# [11] = target: Protein kinase C gamma type (Homo sapiens) (UniProt P05129); conditions: at 1 µM
# [12] = target: T2, Protein kinase C iota type (Homo sapiens) (UniProt P41743); conditions: at 0.1 µM
# T2 sequence (whole entry): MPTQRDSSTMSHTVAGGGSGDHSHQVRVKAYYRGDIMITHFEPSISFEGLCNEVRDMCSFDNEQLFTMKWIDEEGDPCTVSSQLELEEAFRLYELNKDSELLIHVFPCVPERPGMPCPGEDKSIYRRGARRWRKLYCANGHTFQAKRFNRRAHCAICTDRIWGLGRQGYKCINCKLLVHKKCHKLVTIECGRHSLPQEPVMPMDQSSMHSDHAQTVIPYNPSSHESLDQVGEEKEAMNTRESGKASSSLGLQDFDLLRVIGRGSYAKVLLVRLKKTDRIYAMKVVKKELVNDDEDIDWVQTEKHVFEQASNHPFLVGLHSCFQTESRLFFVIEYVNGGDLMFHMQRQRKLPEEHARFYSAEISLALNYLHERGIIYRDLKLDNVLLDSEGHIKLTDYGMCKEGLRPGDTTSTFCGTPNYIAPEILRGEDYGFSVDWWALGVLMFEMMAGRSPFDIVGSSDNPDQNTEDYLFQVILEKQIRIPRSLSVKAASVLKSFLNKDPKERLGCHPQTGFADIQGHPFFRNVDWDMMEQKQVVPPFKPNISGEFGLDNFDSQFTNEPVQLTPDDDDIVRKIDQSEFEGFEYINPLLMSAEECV
# [13] = target: T2, Protein kinase C iota type (Homo sapiens); conditions: at 1 µM
# [14] = target: Protein kinase C theta type (Homo sapiens) (UniProt Q04759); conditions: at 0.1 µM
# Chain of Protein kinase C theta type (Homo sapiens) (Q04759 whole entry, looked up): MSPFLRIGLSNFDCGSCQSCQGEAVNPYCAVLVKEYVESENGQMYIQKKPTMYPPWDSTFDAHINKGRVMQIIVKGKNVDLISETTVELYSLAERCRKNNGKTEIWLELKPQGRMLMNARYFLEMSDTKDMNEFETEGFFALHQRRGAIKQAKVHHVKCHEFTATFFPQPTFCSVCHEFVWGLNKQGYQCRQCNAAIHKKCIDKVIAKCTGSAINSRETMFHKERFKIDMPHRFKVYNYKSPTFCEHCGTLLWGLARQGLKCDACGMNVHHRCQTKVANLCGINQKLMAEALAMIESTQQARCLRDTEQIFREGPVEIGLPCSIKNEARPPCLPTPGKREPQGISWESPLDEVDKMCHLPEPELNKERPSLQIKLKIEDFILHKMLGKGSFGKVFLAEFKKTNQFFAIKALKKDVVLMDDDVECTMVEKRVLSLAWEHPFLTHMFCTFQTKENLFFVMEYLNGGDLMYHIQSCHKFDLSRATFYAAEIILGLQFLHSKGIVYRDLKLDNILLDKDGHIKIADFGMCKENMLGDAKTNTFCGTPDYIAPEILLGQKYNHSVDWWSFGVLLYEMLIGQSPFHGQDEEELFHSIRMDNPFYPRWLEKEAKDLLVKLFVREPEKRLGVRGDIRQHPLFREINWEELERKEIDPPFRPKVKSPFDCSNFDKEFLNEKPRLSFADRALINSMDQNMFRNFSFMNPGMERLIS
# [15] = target: Protein kinase C theta type (Homo sapiens) (UniProt Q04759); conditions: at 1 µM
# [16] = target: Protein kinase C beta type (Homo sapiens) (UniProt P05771); conditions: at 0.1 µM; remark: listed apart in the source
# [17] = target: Protein kinase C beta type (Homo sapiens) (UniProt P05771); conditions: at 1 µM; remark: listed apart in the source
# [18] = target: T3, Serine/threonine-protein kinase D1 (Homo sapiens) (UniProt Q15139); conditions: at 0.1 µM
# T3 sequence (whole entry): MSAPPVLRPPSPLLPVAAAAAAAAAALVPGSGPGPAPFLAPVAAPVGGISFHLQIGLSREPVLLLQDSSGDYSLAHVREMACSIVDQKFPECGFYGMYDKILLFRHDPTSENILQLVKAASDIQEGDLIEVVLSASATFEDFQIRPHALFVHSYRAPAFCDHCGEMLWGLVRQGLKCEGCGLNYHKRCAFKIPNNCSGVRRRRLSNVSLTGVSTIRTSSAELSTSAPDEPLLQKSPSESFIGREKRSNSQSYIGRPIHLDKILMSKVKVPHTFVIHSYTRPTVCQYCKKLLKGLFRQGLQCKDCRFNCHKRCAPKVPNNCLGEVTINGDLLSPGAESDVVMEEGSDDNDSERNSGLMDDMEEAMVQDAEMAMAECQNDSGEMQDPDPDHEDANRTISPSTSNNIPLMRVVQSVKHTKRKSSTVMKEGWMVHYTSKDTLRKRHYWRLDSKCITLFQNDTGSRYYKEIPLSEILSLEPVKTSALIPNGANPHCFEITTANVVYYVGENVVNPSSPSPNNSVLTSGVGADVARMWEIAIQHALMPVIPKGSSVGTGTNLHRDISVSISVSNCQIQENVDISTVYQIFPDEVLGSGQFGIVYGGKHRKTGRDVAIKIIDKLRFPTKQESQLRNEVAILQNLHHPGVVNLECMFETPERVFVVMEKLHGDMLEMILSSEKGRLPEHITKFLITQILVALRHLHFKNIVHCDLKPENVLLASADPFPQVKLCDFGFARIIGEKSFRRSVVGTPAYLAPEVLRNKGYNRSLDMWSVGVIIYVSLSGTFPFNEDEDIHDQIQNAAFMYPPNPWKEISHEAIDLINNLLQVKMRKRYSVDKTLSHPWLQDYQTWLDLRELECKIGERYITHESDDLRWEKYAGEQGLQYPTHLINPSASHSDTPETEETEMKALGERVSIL
# [19] = target: T3, Serine/threonine-protein kinase D1 (Homo sapiens); conditions: at 1 µM
# [20] = target: T4, Serine/threonine-protein kinase D2 (Homo sapiens) (UniProt Q9BZL6); conditions: at 0.1 µM;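 also: reported percent inhibition values are means, part of the GSK PKIS kinase panel screen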
# T4 sequence (whole entry): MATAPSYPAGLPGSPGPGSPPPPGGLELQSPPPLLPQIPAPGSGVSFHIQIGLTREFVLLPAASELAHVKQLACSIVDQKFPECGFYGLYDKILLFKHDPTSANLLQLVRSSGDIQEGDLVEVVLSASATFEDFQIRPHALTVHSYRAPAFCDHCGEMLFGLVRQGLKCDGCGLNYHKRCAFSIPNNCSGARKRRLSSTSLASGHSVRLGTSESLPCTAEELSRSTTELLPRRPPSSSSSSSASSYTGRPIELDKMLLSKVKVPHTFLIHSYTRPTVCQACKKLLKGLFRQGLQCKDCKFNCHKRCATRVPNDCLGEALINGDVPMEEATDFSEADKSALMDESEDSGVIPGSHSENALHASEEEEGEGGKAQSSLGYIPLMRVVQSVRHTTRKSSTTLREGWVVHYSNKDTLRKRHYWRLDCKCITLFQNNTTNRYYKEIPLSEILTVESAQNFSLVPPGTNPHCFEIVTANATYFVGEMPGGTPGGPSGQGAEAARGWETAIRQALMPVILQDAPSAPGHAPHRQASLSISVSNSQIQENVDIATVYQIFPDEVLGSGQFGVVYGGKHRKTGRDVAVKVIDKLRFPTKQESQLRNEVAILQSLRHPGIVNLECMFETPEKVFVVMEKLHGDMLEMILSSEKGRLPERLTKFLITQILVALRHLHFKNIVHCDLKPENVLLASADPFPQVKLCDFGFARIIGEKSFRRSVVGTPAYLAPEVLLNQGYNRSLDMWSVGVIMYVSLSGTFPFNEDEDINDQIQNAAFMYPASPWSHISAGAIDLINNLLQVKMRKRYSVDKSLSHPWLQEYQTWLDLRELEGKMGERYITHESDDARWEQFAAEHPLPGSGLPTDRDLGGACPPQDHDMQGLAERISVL
Structure (SMILES),inhibition [1],inhibition [2],inhibition [3],inhibition [4],inhibition [5],inhibition [6],inhibition [7],inhibition [8],inhibition [9],inhibition [10],inhibition [11],inhibition [12],inhibition [13],inhibition [14],inhibition [15],inhibition [16],inhibition [17],inhibition [18],inhibition [19],inhibition [20]
Nc1nc(-c2ccccn2)c(-c2ccc3ncccc3n2)s1,1.75%,1.32%,1.89%,1.07%,1.65%,0.07%,1.26%,5.03%,2.77%,1.52%,4.9%,2.73%,1.17%,2.24%,3.34%,-0.19%,0.88%,2.38%,4.64%,2.92%
Cc1cccc(-c2n[nH]cc2-c2ccc3ncccc3n2)n1,1.02%,1.12%,1.28%,0.19%,-0.46%,0.17%,0.39%,-0.08%,2.61%,-0.61%,0.55%,0.4%,-1.7%,0.33%,-0.49%,0.52%,0.49%,2.77%,32.8%,5.63%
CC(=O)Nc1cccc(C#Cc2cncnc2Nc2ccc(OCc3cccc(F)c3)c(Cl)c2)n1,-0.76%,2.4%,4.87%,1.1%,0.59%,5.03%,8.84%,0.65%,3.65%,2.74%,1.63%,0.57%,-0.05%,1.96%,3.96%,2.66%,2.15%,-0.03%,-2.44%,-1.45%
NS(=O)(=O)c1ccc(N/N=C2\C(=O)Nc3ccc(C(=O)NCCc4c[nH]cn4)cc32)cc1,14.2%,2.18%,7.07%,1.52%,5.32%,1.16%,-0.4%,5.07%,2.38%,0.92%,5.55%,2.26%,2.34%,2.03%,3.63%,1.05%,2.48%,6.28%,34.4%,5.45%
CCCN1CCC=C(c2ccc(Nc3nc(Nc4ccccc4C(N)=O)c4cc[nH]c4n3)c(C)c2)C1,-0.1%,2.92%,2.79%,0.33%,6.13%,-0.14%,-0.64%,5.56%,4.73%,3.41%,9.77%,0.1%,1.27%,2.34%,3.28%,1.44%,3.5%,33.8%,71.3%,25.1%
Cc1nnc(-c2ccc(C)c(-c3ccc(C(=O)Nc4cccc(C#N)c4)cc3)c2)o1,0.99%,2.18%,1.76%,0.5%,0.89%,-0.92%,2.05%,0.8%,3.76%,1.49%,5.13%,-0.73%,-1.05%,1%,1.47%,1.09%,1.38%,4.29%,4.48%,2.17%
COc1cc2ncn(-c3cc(OCc4ccccc4C(F)(F)F)c(C(N)=O)s3)c2cc1OC,0.58%,-1.97%,-1.35%,-3.16%,-2.48%,0.23%,0.89%,5.48%,5.95%,-1.78%,0.51%,3.36%,3.32%,2.16%,3.1%,1.23%,2%,0.73%,0.99%,1.16%
O=C1NC(=O)C(c2ccc(Cl)cc2)=C1Nc1ccc(Cl)c(C(=O)O)c1,0.12%,-1.8%,-1.57%,-0.02%,-0.11%,-1.13%,-0.89%,-3.26%,-3.28%,0.52%,1.73%,0.12%,3.71%,-0.99%,-0.44%,-0.73%,3.47%,-1.33%,0.04%,-1.08%
